PubChem BioAssay (Tox21)
Several values for one entry are separate records, joined by “and”; a condition that tells them apart may be missing. Equal values may be shown once. Results filed as inconclusive are left out. A structure can be active in one record and inactive in another. Activity calls are given as the source filed them. Unless noted, the call rests on the fitted dose curve.

Key:
[1] = Nuclear factor erythroid 2-related factor 2/antioxidant responsive element (Nrf2/ARE) small molecule agonists: qHTS cell viability counter screen in human keratinocytes (AID 1919968; active means well fitted curve in the direction sought with a large enough effect in the repeat runs; an effect the other way counts as inactive or inconclusive; further: nearly all actives have a fitted effect of over 55% in size; further: potency means the concentration at half of the fitted maximal effect)
How it was run: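 Cytotoxicity was multiplexed with the Nrf2/ARE luciferase assay in the same wells. Stably transfected HaCaT keratinocytes were treated with test compounds for 23 h at 37 C. Cell viability was then measured by CellTiter-Fluor fluorescence.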

[2] = Nuclear factor erythroid 2-related factor 2/antioxidant responsive element (Nrf2/ARE) small molecule agonists: luciferase reporter gene qHTS assay in human keratinocytes (AID 1919969); further: nearly all actives have a fitted effect of over 35% in size; further: potency means the concentration at half of the fitted maximal effect
[3] = target: Gonadotropin-releasing hormone receptor (Homo sapiens) (UniProt P30968); assay: Human gonadotropin-releasing hormone receptor (GnRHR) small molecule agonists, calcium flux assay in GnRHR-HEK293 cells (AID 1920063); further: nearly all actives have a fitted effect of over 35% in size
How it was run: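 Agonist activity was measured as intracellular calcium flux in HEK293 cells engineered to stably express human GnRHR. After dye loading for 1 hour at 37 C, compounds in DMSO were added and fluorescence was followed for 3 minutes.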

[4] = target: KiSS-1 receptor (Homo sapiens) (UniProt Q969F8); assay: Human kisspeptin (KISS1R) small molecule agonists, calcium flux assay in KISS1R-HEK293 cells (AID 1920064; active means well fitted curve in the direction sought with a large enough effect in the repeat runs; an effect the other way counts as inactive or inconclusive)
How it was run: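 Agonist activity is monitored as intracellular calcium rise in engineered HEK293 cells carrying human KISS1R. Cells are dye-loaded for 1 h at 37 C before compound addition, and fluorescence is recorded for 3 min.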

[5] = G protein-coupled receptor (GPCR) small molecule agonists, calcium flux assay: HEK293 wild type cell line counter screen (AID 1920065)
How it was run: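 Seed cells, incubate 18 h (37 C, 5% CO2); add calcium dye, 1 h at 37 C; pin-transfer compounds, ATP control or DMSO; read fluorescence 480/540 nm each second for 3 min.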

[6] = p53 small molecule agonists, cell-based qHTS assay with human liver microsomes (AID 1963577); further: potency means the concentration at half of the fitted maximal effect;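 on activation: p53 response element beta-lactamase reporter cells with liver microsomes plus NADPH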
How it was run: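 HLM-supplemented p53RE-bla reporter assay: 16 h compound exposure at 37 C, microsomes and NADPH each 0.5 mg/mL final, read by fluorescence intensity.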

[7] = p53 small molecule agonists, cell-based qHTS assay with human liver microsomes: qHTS cell viability counter screen (AID 1963579); further: nearly all actives have a fitted effect of over 45% in size
How it was run: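 Viability of p53RE-bla cells is measured as CellTiter-Glo luminescence following a 16 h, 37 C incubation with compound, liver microsomes from human donors and NADPH.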

[8] = p53 small molecule agonists, cell-based qHTS assay with rat liver microsomes: qHTS cell viability counter screen (AID 1963580); further: nearly all actives have a fitted effect of over 45% in size
How it was run: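 Luminescent ATP readout (CellTiter-Glo, 30 min at room temperature) reports viability of p53RE-bla HCT-116 cells after 16 h at 37 C with test compounds under metabolic activation by rat liver microsomes and NADPH at 0.5 mg/mL final each.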

[9] = p53 small molecule agonists, cell-based qHTS assay: qHTS cell viability counter screen (AID 1963581); further: nearly all actives have a fitted effect of over 45% in size
How it was run: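 Viability was counter-screened in parallel with the p53 agonist reporter by measuring intracellular ATP luminescence in the same HCT-116 p53RE-bla wells after 16 h compound treatment at 37 C.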

[10] = p53 small molecule agonists, cell-based qHTS assay (AID 1963582; active means well fitted activation curve with a large enough effect in the signal ratio in the repeat runs, not every such curve was filed as active; the % refers to the signal ratio)
How it was run: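 Cells carrying a p53-responsive bla reporter are treated with test compounds for 16 h at 37 C; beta-lactamase activity is then detected with LiveBLAzer B/G FRET substrate after 2 h at room temperature.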

[11] = target: 5-hydroxytryptamine receptor 2A (Homo sapiens) (UniProt P28223); assay: 5-hydroxytryptamine receptor 2A (HTR2A) small molecule agonists, cell-based qHTS assay (AID 1963587); further: nearly all actives have a fitted effect of over 30% in size; further: potency means the concentration at half of the fitted maximal effect
How it was run: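 HTR2A-CHO cells, plated 18 h at 37 C/5% CO2, dye-loaded 1 h at 37 C; compounds in DMSO added by pin tool (agonist mode). Intracellular calcium flux read as kinetic fluorescence on FDSS over 2 min at 1 s intervals.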

[12] = target: Muscarinic acetylcholine receptor M1 (Homo sapiens) (UniProt P11229); assay: Cholinergic receptor muscarinic 1 (CHRM1) small molecule antagonists, cell-based qHTS assay (AID 1963588); further: nearly all actives have a fitted effect of over 40% in size
How it was run: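 Compounds were tested at 15 concentrations in three independent runs. Dye-loaded CHRM1-CHO cells were exposed 5 min at room temperature before stimulation by acetylcholine added at 50nM. Intracellular calcium was read kinetically on FDSS for 3 min.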

[13] = cAMP Responsive Elements (CRE) small molecule agonists, cell-based qHTS assay (AID 1963590)
How it was run: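 Cells carrying a CRE-driven beta-lactamase reporter (HEK 293T) are seeded, incubated overnight (18 h), and treated with test compounds for 3 h at 37 C; reporter activity is then detected with a FRET substrate after 2 h at room temperature.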

[14] = cAMP Responsive Elements (CRE) small molecule antagonists, cell-based qHTS assay (AID 1963591; active means well fitted inhibition curve with a large enough effect in the signal ratio in the repeat runs, not every such curve was filed as active; the % refers to the signal ratio)
How it was run: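 Cells (CRE-bla HEK 293T, DMEM with 10% dialyzed FBS and 25 mM HEPES) are seeded and incubated 18 h. Compounds are added with NKH477 agonist at 0.25 uM final for 3 h, then FRET substrate for 2 h.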

[15] = target: Beta-2 adrenergic receptor (Homo sapiens) (UniProt P07550); assay: Adrenergic beta2 receptor (ADRB2) small molecule antagonists, cell-based qHTS assay (AID 1963592); further: series mostly up to about 92 µM; nearly all actives have a fitted effect of over 50% in size
How it was run: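 Assay format: CHO-ADRB2 cells, 18-20hr seeding at 37C/5% CO2, then compound plus 1nM isoproterenol agonist mix for 0.5hr RT. Homogeneous time-resolved fluorescence cAMP detection after 1hr, expressed as 665/615 nm ratio.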

[16] = target: D(2) dopamine receptor (Homo sapiens) (UniProt P14416); assay: Dopamine D2 receptor (DRD2) small molecule antagonists, cell-based qHTS assay (AID 1963595; active means well fitted inhibition curve with a large enough effect in the signal ratio in the repeat runs, with a control signal flat; the % refers to the signal ratio)
How it was run: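 In this cell-based antagonist screen, compounds act for 10 min at room temperature before a 30 min challenge with 12 nM quinpirole and 200 nM NKH477. cAMP is quantified by HTRF competition in DRD2-HEK293 cells containing 0.1 mM Ro20-1724.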

[17] = p53 small molecule agonists, cell-based qHTS assay with rat liver microsomes (AID 1963578)
How it was run: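 Quantitative HTS of the Tox21 10K library: p53RE-bla cells, rat liver microsomes plus NADPH at 0.5 mg/mL final each, 16 h at 37 C, beta-lactamase fluorescence detection.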

[18] = target: 5-hydroxytryptamine receptor 2A (Homo sapiens) (UniProt P28223); assay: 5-hydroxytryptamine receptor 2A (HTR2A) small molecule antagonists, cell-based qHTS assay (AID 1963586); further: nearly all actives have a fitted effect of over 45% in size
How it was run: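 CHO cells stably expressing human HTR2A were plated for 18 h at 37 C, then loaded with calcium dye for 1 h. Compounds were preincubated 5 min at room temperature before DOI (4 nM solution) was added. Kinetic fluorescence was read for 3 min.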

[19] = target: Beta-2 adrenergic receptor (Homo sapiens) (UniProt P07550); assay: Adrenergic beta2 receptor (ADRB2) small molecule agonists, cell-based qHTS assay (AID 1963593);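 further: CHO cells stably overexpressing human ADRB2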
How it was run: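 CHO cells stably over-expressing ADRB2 were plated overnight at 37C, then dosed with compounds plus a stimulation mix containing 100uM IBMX and 25uM Ro-20-1724 for 0.5hr at room temperature. cAMP was measured by HTRF competition, 1hr.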

[20] = target: D(2) dopamine receptor (Homo sapiens) (UniProt P14416); assay: Dopamine D2 receptor (DRD2) small molecule agonists, cell-based qHTS assay (AID 1963594); further: nearly all actives have a fitted effect of over 35% in size
How it was run: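 HEK293 cells stably expressing DRD2 were cultured 24 h at 37 C, then given Ro20-1724 (0.1 mM final) and compounds for 10 min at room temperature. NKH477 (200nM) was then added for 30 min. cAMP was read by HTRF.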

Measured: Potency

Chain of Beta-2 adrenergic receptor (Homo sapiens) (P07550 whole entry, looked up): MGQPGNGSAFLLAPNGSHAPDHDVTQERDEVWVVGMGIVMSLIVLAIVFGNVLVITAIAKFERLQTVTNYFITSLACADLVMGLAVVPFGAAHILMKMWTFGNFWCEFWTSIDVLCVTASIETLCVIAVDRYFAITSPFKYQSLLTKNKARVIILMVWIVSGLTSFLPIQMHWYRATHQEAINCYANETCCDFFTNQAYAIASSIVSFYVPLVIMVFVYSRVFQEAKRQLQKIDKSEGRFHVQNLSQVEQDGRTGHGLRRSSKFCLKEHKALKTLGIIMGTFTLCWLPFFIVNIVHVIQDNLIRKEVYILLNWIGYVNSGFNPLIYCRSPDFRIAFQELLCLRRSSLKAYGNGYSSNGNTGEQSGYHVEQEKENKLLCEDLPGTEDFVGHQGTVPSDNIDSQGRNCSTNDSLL
Chain of D(2) dopamine receptor (Homo sapiens) (P14416 whole entry, looked up): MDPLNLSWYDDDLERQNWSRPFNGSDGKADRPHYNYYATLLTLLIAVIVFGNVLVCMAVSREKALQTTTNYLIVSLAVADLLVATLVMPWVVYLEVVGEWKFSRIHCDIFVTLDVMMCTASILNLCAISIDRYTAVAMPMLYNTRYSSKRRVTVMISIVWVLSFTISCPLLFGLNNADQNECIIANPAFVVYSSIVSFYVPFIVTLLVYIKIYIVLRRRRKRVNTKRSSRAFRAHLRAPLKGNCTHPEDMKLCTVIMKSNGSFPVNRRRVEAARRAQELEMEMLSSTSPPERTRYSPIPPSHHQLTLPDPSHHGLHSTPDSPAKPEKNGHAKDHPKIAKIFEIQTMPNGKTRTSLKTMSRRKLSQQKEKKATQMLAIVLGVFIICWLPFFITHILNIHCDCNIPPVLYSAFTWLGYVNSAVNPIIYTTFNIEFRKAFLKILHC
Chain of Muscarinic acetylcholine receptor M1 (Homo sapiens) (P11229 whole entry, looked up): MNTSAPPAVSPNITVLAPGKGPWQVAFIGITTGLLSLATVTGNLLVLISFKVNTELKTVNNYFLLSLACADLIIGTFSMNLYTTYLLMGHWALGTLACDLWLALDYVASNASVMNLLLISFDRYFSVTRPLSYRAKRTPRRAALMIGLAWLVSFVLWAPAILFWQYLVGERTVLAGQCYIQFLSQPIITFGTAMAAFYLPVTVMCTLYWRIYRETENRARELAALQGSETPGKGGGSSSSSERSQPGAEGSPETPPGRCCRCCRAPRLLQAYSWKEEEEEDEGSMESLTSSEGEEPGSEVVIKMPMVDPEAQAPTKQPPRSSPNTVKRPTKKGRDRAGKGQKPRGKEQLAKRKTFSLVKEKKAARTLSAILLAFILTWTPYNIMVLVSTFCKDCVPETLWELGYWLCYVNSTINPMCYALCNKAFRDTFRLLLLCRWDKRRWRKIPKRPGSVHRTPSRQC
Chain of Gonadotropin-releasing hormone receptor (Homo sapiens) (P30968 whole entry, looked up): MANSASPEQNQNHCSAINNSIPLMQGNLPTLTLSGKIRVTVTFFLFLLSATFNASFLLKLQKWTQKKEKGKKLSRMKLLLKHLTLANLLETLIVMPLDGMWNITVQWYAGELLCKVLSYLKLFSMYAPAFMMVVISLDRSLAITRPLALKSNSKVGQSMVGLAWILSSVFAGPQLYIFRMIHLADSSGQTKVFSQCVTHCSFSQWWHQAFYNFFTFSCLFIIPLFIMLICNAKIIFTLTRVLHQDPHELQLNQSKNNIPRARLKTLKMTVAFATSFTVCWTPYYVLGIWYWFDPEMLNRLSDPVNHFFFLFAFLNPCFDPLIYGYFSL
Chain of 5-hydroxytryptamine receptor 2A (Homo sapiens) (P28223 whole entry, looked up): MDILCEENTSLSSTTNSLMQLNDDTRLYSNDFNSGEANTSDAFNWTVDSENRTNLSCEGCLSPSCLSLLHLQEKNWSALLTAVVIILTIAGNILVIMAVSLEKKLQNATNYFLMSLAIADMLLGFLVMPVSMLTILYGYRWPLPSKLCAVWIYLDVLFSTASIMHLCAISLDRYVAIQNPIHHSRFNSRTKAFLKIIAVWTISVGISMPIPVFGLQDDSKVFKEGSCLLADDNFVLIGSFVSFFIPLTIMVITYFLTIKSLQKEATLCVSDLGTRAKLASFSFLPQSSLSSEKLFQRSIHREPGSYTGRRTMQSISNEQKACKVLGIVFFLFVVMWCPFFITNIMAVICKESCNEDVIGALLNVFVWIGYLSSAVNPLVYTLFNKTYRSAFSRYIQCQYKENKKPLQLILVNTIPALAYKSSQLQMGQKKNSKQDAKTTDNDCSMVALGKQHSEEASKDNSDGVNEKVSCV
Chain of KiSS-1 receptor (Homo sapiens) (Q969F8 whole entry, looked up): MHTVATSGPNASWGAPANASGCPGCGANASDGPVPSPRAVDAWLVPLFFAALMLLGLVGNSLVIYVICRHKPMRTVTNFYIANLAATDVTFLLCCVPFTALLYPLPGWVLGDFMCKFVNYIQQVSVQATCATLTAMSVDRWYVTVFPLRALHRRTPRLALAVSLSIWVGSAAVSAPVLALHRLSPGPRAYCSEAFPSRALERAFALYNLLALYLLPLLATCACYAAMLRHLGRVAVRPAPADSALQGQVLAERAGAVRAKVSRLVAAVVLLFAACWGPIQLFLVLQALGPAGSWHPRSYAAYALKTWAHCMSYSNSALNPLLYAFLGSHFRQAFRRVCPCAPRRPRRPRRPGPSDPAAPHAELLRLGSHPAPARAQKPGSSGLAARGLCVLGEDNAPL

O=C(/C=C/C=C/c1ccc2c(c1)OCO2)N1CCCCC1
inactive: [1] | [3] | [4] | [5] | [6] | [7] | [8] | [9] | [10] | [12] | [13] | [14] | [15] | [16]
6.18 µM (active) and inactive: [11]
inactive and 2.73 µM (active): [2]

CC(=O)Nc1ccc(C(=O)O)cc1
inactive: [1] | [2] | [3] | [4] | [5] | [6] | [17] | [9] | [18] | [11] | [12] | [13] | [14] | [15] | [19] | [20] | [16]

O=[N+]([O-])C(CO)(CO)CO
inactive: [1] | [2] | [3] | [4] | [5] | [6] | [7] | [8] | [9] | [10] | [18] | [11] | [12] | [13] | [15] | [19] | [20] | [16]

c1ccc2cc(Nc3ccc(Nc4ccc5ccccc5c4)cc3)ccc2c1
inactive: [1] | [2] | [3] | [4] | [5] | [17] | [7] | [8] | [9] | [10] | [18] | [11] | [13] | [14] | [15] | [19] | [20] | [16]

NCCN1CCNCC1
inactive: [1] | [2] | [3] | [4] | [5] | [6] | [7] | [8] | [9] | [10] | [18] | [11] | [13] | [14] | [15] | [20] | [16]

CCCCNS(=O)(=O)c1ccccc1
inactive: [1] | [2] | [3] | [4] | [5] | [6] | [17] | [9] | [10] | [18] | [11] | [12] | [13] | [15] | [19] | [20] | [16]

NC(=S)NNC(N)=S
inactive: [1] | [2] | [3] | [4] | [5] | [6] | [7] | [8] | [9] | [10] | [11] | [12] | [13] | [14] | [19] | [20] | [16]

C=CC(=O)OCCCC
inactive: [1] | [2] | [3] | [4] | [5] | [17] | [7] | [8] | [9] | [10] | [18] | [11] | [12] | [13] | [15] | [20] | [16]

c1ccc2cc3c(ccc4ccccc43)cc2c1
active: [2] 9.72 µM and 9.69 µM
inactive: [1] | [3] | [4] | [5] | [6] | [7] | [8] | [9] | [18] | [11] | [12] | [13] | [14] | [15] | [19] | [20] | [16]

COCCCN
inactive: [1] | [2] | [3] | [4] | [5] | [6] | [17] | [9] | [18] | [11] | [13] | [14] | [19] | [20] | [16]

CC1(C)C(=O)N(Cl)C(=O)N1Cl
inactive: [1] | [2] | [3] | [4] | [5] | [17] | [7] | [8] | [9] | [10] | [18] | [11] | [12] | [13] | [15] | [19] | [20] | [16]

Cc1ccc([N+](=O)[O-])cc1S(=O)(=O)O
inactive: [1] | [2] | [3] | [4] | [5] | [17] | [7] | [8] | [9] | [10] | [18] | [11] | [12] | [13] | [14] | [15] | [16]

CCCCCCCCC(=O)O
inactive: [1] | [2] | [3] | [4] | [5] | [7] | [8] | [9] | [10] | [18] | [11] | [12] | [14] | [15] | [20] | [16]
active: [6] 39.5 µM

O=C(Nc1ccccc1SSc1ccccc1NC(=O)c1ccccc1)c1ccccc1
active: [1] 6.14 µM and 6.11 µM | [2] 4.88 µM and 6.11 µM
inactive: [3] | [4] | [5] | [6] | [7] | [8] | [9] | [10] | [18] | [11] | [15] | [19] | [20] | [16]
